According to the supplement of paper PMC11732987, “Enantioselective OTUD7B fragment discovery through chemoproteomics screening and high-throughput optimisation” (Communications Chemistry, 2025):
Unmarked numbers belong to inactive results.

Biological target: COPS5 (UniProt Q92905)
Experiment: log2 ratio of Biotin-Ahx-Ub-VS probe labelling (fragment/DMSO); higher = less target engagement (more negative = stronger competition), active = hit call of the paper (q ≤ 0.05, log2 ratio ≤ -1)
Details: compound concentration: 200 uM; treatment time: 3 h
Experimental: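 Competitive ABPP in HEK293T cell lysate. Lysates were treated with each chloroacetamide fragment at 200 µM for 3 h, then with Biotin-Ahx-Ub-VS (0.5 µM, 1 h), NeutrAvidin-enriched and analysed by diaPASEF LC-MS/MS. Protein LFQ was median-normalised; average log2 ratio is fragment/DMSO from an unpaired t-test (n=3 treated, n=44 DMSO). Hits: q ≤ 0.05, log2 ratio ≤ -1, unique peptides ≥ 2.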

Sequence of COPS5 (Q92905 whole entry, looked up, the tested form may be a part): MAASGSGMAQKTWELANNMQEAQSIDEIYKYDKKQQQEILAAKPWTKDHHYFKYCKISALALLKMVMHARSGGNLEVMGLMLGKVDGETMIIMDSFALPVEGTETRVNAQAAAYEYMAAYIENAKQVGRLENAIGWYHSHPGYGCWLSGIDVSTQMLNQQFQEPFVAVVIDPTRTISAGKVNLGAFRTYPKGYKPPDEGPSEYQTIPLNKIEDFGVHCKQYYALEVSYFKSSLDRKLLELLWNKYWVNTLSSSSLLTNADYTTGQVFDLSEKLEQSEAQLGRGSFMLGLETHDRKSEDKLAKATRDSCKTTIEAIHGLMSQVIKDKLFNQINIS

Structure (SMILES)	log2 ratio of Biotin-Ahx-Ub-VS probe labelling
CNC(=O)Cn1cc(NC(=O)CCl)cn1	0.0739
O=C(CCl)N1CCC(S(=O)(=O)c2ccc(F)cc2)CC1	-0.0227
CC(NC(=O)CCl)c1cnn(C2CC2)c1 (stereo not given)	-0.244
Cl.O=C(CCl)NCc1ccnc(Oc2ccccc2F)c1	0.031
O=C(CCl)NC1CCOc2ccccc21 (stereo not given)	-0.296
NC(=O)C(Cc1ccccc1)NC(=O)CCl (stereo not given)	0.0263
CN(Cc1nc2ccccc2[nH]1)C(=O)CCl.Cl	-0.0146
O=C(CCl)NC1CCS(=O)(=O)c2ccccc21 (stereo not given)	0.159
CCC1c2ccsc2CCN1C(=O)CCl (stereo not given)	-0.188
O=C(CCl)N1CCC[C@@H]1c1ccon1	-0.115
CC(NC(=O)CCl)c1cccc(Cl)c1 (stereo not given)	-0.0887
O=C(CCl)N1CC2(CCOCC2)C1	0.161
O=C(CCl)N1CCc2[nH]c3ccccc3c2C1	-0.0163
Cc1ncsc1CCNC(=O)CCl	0.936
Cc1ccccc1CN(C)C(=O)CCl	0.0682
O=C(CCl)N1CCN(C(=O)Nc2ccccc2)CC1	-0.0124
CC(C)n1nccc1NC(=O)CCl	0.0761
O=C(CCl)N1CCN(C(=O)N2CCCCC2)CC1	-0.16
NC(=O)C1CCCCN1C(=O)CCl (stereo not given)	0.234
O=C(CCl)Nc1cccc(NC(=O)c2ccccc2)c1	-0.238

Structure (SMILES)	log2 ratio of Biotin-Ahx-Ub-VS probe labelling
O=C(CCl)N(C1CCCC1)C1CCS(=O)(=O)C1 (stereo not given)	-0.0682
Cc1nc(CC2CCN(C(=O)CCl)CC2)no1	0.22
O=C(CCl)Nc1cccc(C(=O)N2CCSCC2)c1	-0.111
Cc1noc(N2CCN(C(=O)CCl)CC2)n1.Cl	-0.17
COc1ccc(-c2csc(NC(=O)CCl)n2)cc1	0.189
Cc1ccc(CN(C)C(=O)CCl)o1	0.0171
Cc1nc(CN2CCN(C(=O)CCl)CC2)cs1	-0.305
O=C(CCl)N1CCOC(CCc2ccccc2)C1 (stereo not given)	-0.026
O=C(CCl)Nc1cc2c(cc1Cl)OCCCO2	-0.0643
CC1(NC(=O)CCl)CCS(=O)(=O)C1 (stereo not given)	0.0148
Cc1cc(Cl)ccc1NC(=O)CCl	-0.176
O=C(CCl)NCc1ccc2c(c1)OCO2	0.119
O=C(CCl)Nc1ccccc1C(F)(F)F	0.00522
O=C(CCl)N1CCc2sccc2C1	-0.455
O=C(CCl)NCc1cccc(N2CCCC2=O)c1	-0.0124
C/C(=C\CNC(=O)CCl)c1cnn(C)c1.Cl	-0.0819
Cc1cccc(N2CCC(NC(=O)CCl)C2=O)c1 (stereo not given)	-0.0421
NC(=O)C1CCCN(C(=O)CCl)C1 (stereo not given)	0.0012
Cl.Cn1nc2c(c1CNC(=O)CCl)CCCC2	-0.111
O=C(CCl)N1CCCN(C(=O)c2ccc(Cl)cc2)CC1	0.0384
